# Results taken from ChEMBL document CHEMBL1157539, “Thousands of chemical starting points for antimalarial lead identification” (Nature, 2010).
# Values joined by “and” are separate entries in the source; they are usually repeats but may differ in a detail not shown here. Equal entries are not always repeated.
# Experiments:
# Plasmodium falciparum [1] = test: GSK_TCMDC: Inhibition of Plasmodium falciparum 3D7 in whole red blood cells, using parasite LDH activity as an index of growth. Test compounds present at 2uM; type: functional
# Plasmodium falciparum [2] = test: GSK_TCMDC: Inhibition of Plasmodium falciparum Dd2 in whole red blood cells, using parasite LDH activity as an index of growth. Test compounds present at 2uM; type: functional
Compound,Inhibition (Plasmodium falciparum [1]),Inhibition (Plasmodium falciparum [2])
Cc1cc(=O)c(-c2ccc(Oc3ccc(OC(F)(F)F)cc3)cc2)c(C)[nH]1,93%,61%
Cc1ccccc1Cn1ccc2c3c(N)nc(N)nc3ccc21,100%,
Cl.Nc1nc(N)c2c(n1)CCc1cc(Br)ccc1-2,87%,4%
CCc1cc2c3c(N)nc(N)nc3ccc2n1C(C)(C)C,99%,
Cc1ccc(Cn2ccc3c4c(N)nc(N)nc4ccc32)cc1,99%,
Nc1nc(N)c2cc(Cc3ccc([N+](=O)[O-])cc3)cnc2n1.O=S(=O)(O)O,91%,0%
CCCc1ccc(Cc2cnc3nc(N)nc(N)c3c2C)cc1,98%,0%
Br.CC(C)(C)OC(=O)N[C@@H](CS(=O)(=O)CCNC(=N)COCc1ccccc1)C(=O)OC(C)(C)C,88%,76%
Cn1c(N)cc(-c2cccc(I)c2)c2c(=O)nc(N)nc1-2,89%,75%
CN1CCN(c2ccc3[nH]c(-c4ccc5[nH]c(-c6ccc([N+](=O)[O-])c(N)c6)nc5c4)nc3c2)CC1,100%,100%
Cl.c1ccc2c(c1)cc(CNCCCN1CCN(CCCNCc3cc4ccccc4c4ccccc34)CC1)c1ccccc12,100%,98%
COc1ccc2c(CNCCCCCCNCc3c(OC)ccc4cc(OC)ccc34)c(OC)ccc2c1.CS(=O)(=O)O,100%,79%
CCN(CC)CCCC(C)Nc1ccnc2cc(C#N)ccc12 (stereo not given),100%,80%
Cc1nc(N)nc(N)c1-c1cc(Cl)c(Cl)c(Cl)c1,97%,0%
CCOC(=O)N1CCN(CCCCCNc2cc(C)nc(NC(=N)Nc3ccc(Cl)cc3)n2)CC1.Cl,100%,0%
COc1ccc(Cc2cnc3nc(N)nc(N)c3c2C)cc1OC.O=S(=O)(O)CCO,93%,97%
Cl.FC(F)(F)c1ccc2c(NCCCNc3ccnc4cc(C(F)(F)F)ccc34)ccnc2c1,100%,100%
Cc1nc2nc(N)nc(N)c2c(C)c1Cc1ccc(N)cc1.Cl,97%,0%
CCOc1ccc(CNCCCCCCNCc2ccc(OCC)c3ccccc23)c2ccccc12.CS(=O)(=O)O,100%,75%
CCc1ccc(Cc2cnc3nc(N)nc(N)c3c2C)cc1CC,97%,0%
Nc1nc(N)c2cc(Cc3ccccc3Cl)cnc2n1,93%,0%

Compound,Inhibition (Plasmodium falciparum [1]),Inhibition (Plasmodium falciparum [2])
CCCc1cc(OC)c(CC2c3cc(O)c(Cl)cc3C(c3ccccc3)CN2C)cc1OC.Cl (stereo not given),100%,100%
Cc1nc(C)c(-c2ccc(Oc3ccc(Cl)c(Cl)c3)cc2)c(O)c1Cl,100%,97%
Cc1cccc(Cn2ccc3c(N)nc(N)nc32)c1,82%,
Nc1nnc(-c2ccc(Cl)c(Br)c2)c(N)n1,86%,0%
CCCCNCc1cc(Cl)c2ccccc2c1O.Cl,100%,100%
COc1cc(Cc2cnc(N)nc2N)cc(OCCCC(=O)O)c1OC,84%,0%
Cc1[nH]c(C)c(-c2ccc(Oc3ccc(Cl)cc3)cc2)c(=O)c1Cl,91%,16%
CC1CNC(c2ccc(NC(=O)Nc3ccc(C4=NC(C)CN4)cc3)cc2)=N1.Cl (stereo not given),85%,67%
Cc1ccc(Cc2cccc3nc(N)nc(N)c23)cc1,92%,0%
CC(CO)(CO)NCc1cc2ccc3ccsc3c2c2ccccc12.CS(=O)(=O)O,96%,98%
COc1cc(Cc2cnc(N)nc2N)cc(OCCCCNS(=O)(=O)C(F)(F)F)c1OC,84%,0%
COc1ccc2ncc(F)c(C(O)CN3CCC(NCc4ccc5c(n4)NC(=O)CO5)CC3)c2c1.Cl (stereo not given),99% and 100%,51% and 88%
Cc1nc(C)c(-c2ccc(Oc3ccc(Cl)cc3)c(Cl)c2)c(O)c1Br,97%,96%
N=C(N)NC(=O)Nc1cc(Br)c(Cl)c(C(F)(F)F)c1,100%,91%
Cl.Oc1c(CNC2CCCCC2)cc(Cl)c2ccccc12,98%,100%
CC(CNC(=N)c1cccc(C(=N)NCC(C)Oc2cccc(C3CCCCC3)c2)n1)Oc1cccc(C2CCCCC2)c1.Cl (stereo not given),90%,31%
CCCCNCCOc1ccc(-c2nc(-c3ccccc3)c(-c3ccccc3)[nH]2)cc1,100%,34%
CCCOc1ccc(CNCCCCCCNCc2ccc(OCCC)c3ccccc23)c2ccccc12.CS(=O)(=O)O,100%,96%
Nc1ncc(-c2ccc(F)c(Cl)c2)c(N)n1,83%,0%
COc1ccc(OC)c(Cc2c(C)nc3nc(N)nc(N)c3c2C)c1.Cl,90%,0%
COc1ccc2c(O)c(Br)c(C)nc2c1,89%,74%

Compound,Inhibition (Plasmodium falciparum [1]),Inhibition (Plasmodium falciparum [2])
COc1cc2c(cc1OC)C(C)(C)CN1Cc3c(c(CO)c(OC)c(OC)c3OC)CC21.Cl (stereo not given),95%,9%
CCCN(c1ccc(O)c(CN2CCCCC2)c1)c1ccc([N+](=O)[O-])cn1.O=C(O)C(=O)O,99%,96%
N=C(N)NC(=O)Nc1ccc(Cl)c(C(F)(F)F)c1,100%,13%
COc1cccc2c(O)c(CNC3CCCCC3)ccc12.Cl,100%,98%
Cl.N=C(N)c1ccc(OCCCCCOc2ccc(C(=N)N)cc2)cc1 [PENTAMIDINE HYDROCHLORIDE],99%,98%
Cl.Nc1nc(N)c2c(ccc3nn(Cc4ccccc4)cc32)n1,97%,88%
Cl.Clc1ccc(CNCCCCCCCNCc2ccc(Cl)c(Cl)c2)cc1Cl,99%,49%
Cc1nc2ccc(S(=O)(=O)Nc3ccc(C(=O)N[C@@H](CCC(=O)O)C(=O)O)cc3)cc2c(=O)[nH]1,94%,2%
Nc1nc(N)c2c(Oc3cc(Cl)c(Cl)c(Cl)c3)cccc2n1,100%,92%
CCCCNCc1ccc(OCc2cccc(COc3ccc(CNCCCC)cc3I)c2)c(I)c1.Cl,87%,13%
CCCCc1nc2nc(N)nc(N)c2cc1CCC,97%,0%
Nc1nc(Cc2ccc(Cl)cc2)nc(Cc2ccc(Cl)cc2)n1,85%,0%
CC(=O)Nc1ccc(OCCCCCOc2ccc(NC(C)=O)cc2Cl)c(Cl)c1,93%,0%
CCCc1cc(Cc2cnc(N)nc2N)c2cccnc2c1OC,98%,3%
CN=C(N)c1ccc(NC(=O)C=Cc2ccc(C(=O)Nc3ccc(C(N)=NC)cc3)cc2)cc1.Cl,97%,100%
COc1cc(CCNC(=O)Cc2ccc3ccccc3c2)ccc1OCc1ccccc1,93%,61%
CCN(CC)CCCN(CCCN(CC)CC)c1cc(C)nc(Nc2ccc(Br)cc2)n1.Cl,100%,40%
Cc1cccc(-c2c(C)nc(N)nc2N)c1,88%,0%
COc1cc(Cc2cnc3nc(N)nc(N)c3c2C)cc(OC)c1OC,95%,98%
COc1ccc2c(c1CCNCCCCNCCc1c(OC)ccc3c1CCCC3)CCCC2.CS(=O)(=O)O,100%,25%
CCc1nc(N)nc(N)c1-c1ccc2c(c1)CCCC2,95%,0%

Compound,Inhibition (Plasmodium falciparum [1]),Inhibition (Plasmodium falciparum [2])
CN(C)S(=O)(=O)n1ncc2c3c(N)nc(N)nc3ccc21.Cl,96%,0%
CCNCCCC(C)Nc1ccnc2cc(Cl)ccc12.O=C(O)C(=O)O (stereo not given),100%,0%
COc1ccc(-c2cnc(N)nc2N)cc1Cl,84%,1%
COc1cc(Cc2cnc(N)nc2N)cc(OCCCCCCC(=O)O)c1OC,90%,2%
CCCCN(CCCC)Cc1cc(N(C)c2ccc([N+](=O)[O-])cn2)ccc1O.O=C(O)C(=O)O,98%,98%
CCCCCCCN(Cc1ccc(OC(C)(C)C(=O)OCC)cc1)C(=O)Nc1ccc(Cl)cc1OCC,95%,89%
CC(=NNC(S)=NCc1ccco1)c1ccccn1,99%,100%
CC(C)C(=O)Nc1c(F)cc(F)cc1CCc1ccc(O)cc1,90%,91%
CCN(C)C(=O)n1ncc2c3c(N)nc(N)nc3ccc21,95%,0%
CCc1ccc(Cc2cnc3nc(N)nc(N)c3c2C)cc1,97%,0%
Cc1nc(C)c(-c2ccc(Oc3cc(Cl)cc(Cl)c3)cc2)c(O)c1Cl,96%,96%
CC(C)Oc1ccc2ccccc2c1CNCCCCCCNCc1c(OC(C)C)ccc2ccccc12.CS(=O)(=O)O,99%,90%
CCOC(=O)c1c(-c2ccccc2)c(C(=O)OCC)n2ccccc12,93%,70%
CC(=NNc1nc2ccccc2s1)c1ccccn1.Cl,88%,47%
CCCCCCCc1c(C)[nH]c2ccc(F)cc2c1=O,98%,96%
O=C(Nc1cccc(-c2cccc(-c3nc4ccccc4[nH]3)c2)c1)NC1CC1c1ccccc1 (stereo not given),90% and 87%,22% and 27%
COc1cc(Cc2cnc(N)nc2N)cc(OCCCC#N)c1OC,86%,0%
CCCCCCOc1ccc2ccccc2c1CNCCCCCCNCc1c(OCCCCCC)ccc2ccccc12.CS(=O)(=O)O,85%,55%
Cc1c(Cc2ccc(C(C)C)cc2)cnc2nc(N)nc(N)c12,97%,0%
